Test results: publication PMC8384837, “Expanding the binding specificity for RNA recognition by a PUF domain”

Assays:
Assay in all cases: yeast three-hybrid, YBZ-1, SC-Leu-His + 0.5 mM 3-AT, 4 days
Conditions in all cases: tags: N-Gal4 AD-HA kept; label: inside an RPR1-promoter hybrid RNA with tandem MS2 sites; ssRNA
PUM1 PUF domain R3-RIK = PUM1 PUF domain R3-RIK (Homo sapiens, UniProt Q14671 828-1176, C935R;R936I;Q939K)
Procedure, shortened: (§1)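 Matching RNA elements and Pumilio-1 PUF domain libraries, randomized at the three base-contacting residues of every repeat, were co-expressed from a centromeric plasmid in strain YBZ-1 (LexA–MS2 coat fusion, HIS3 reporter). The repeat regions were PCR-amplified and Illumina-sequenced from cells grown four days on SC-Leu (input) or SC-Leu-His + 0.5 mM 3-AT (selection). The interaction score is the log change in variant frequency from input to selection. It is computed in log2, with a pseudocount of 1 for absent variants.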

PUM1 PUF domain R3-RQL = PUM1 PUF domain R3-RQL (Homo sapiens, UniProt Q14671 828-1176, C935R;R936Q;Q939L)
Procedure, shortened: as §1

PUM1 PUF domain R3-LCR = PUM1 PUF domain R3-LCR (Homo sapiens, UniProt Q14671 828-1176, C935L;R936C;Q939R)
Procedure, shortened: as §1

PUM1 PUF domain R3-SRG = PUM1 PUF domain R3-SRG (Homo sapiens, UniProt Q14671 828-1176, C935S;Q939G)
Procedure, shortened: as §1

PUM1 PUF domain R6-VFT = biological target: T1, PUM1 PUF domain R6-VFT (Homo sapiens, UniProt Q14671 828-1176, N1043V;Y1044F;Q1047T)
T1 sequence: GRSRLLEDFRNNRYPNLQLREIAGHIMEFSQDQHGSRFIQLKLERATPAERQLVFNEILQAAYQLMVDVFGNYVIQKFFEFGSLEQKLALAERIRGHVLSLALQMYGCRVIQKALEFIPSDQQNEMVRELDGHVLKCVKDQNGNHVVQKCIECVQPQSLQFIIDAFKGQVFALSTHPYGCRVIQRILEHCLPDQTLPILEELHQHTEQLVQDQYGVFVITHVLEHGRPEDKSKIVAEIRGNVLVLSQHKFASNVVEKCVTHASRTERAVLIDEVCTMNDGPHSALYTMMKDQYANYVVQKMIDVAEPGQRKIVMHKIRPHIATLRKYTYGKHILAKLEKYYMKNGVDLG
Procedure, shortened: as §1

PUM1 PUF domain R5-TQG = PUM1 PUF domain R5-TQG (Homo sapiens, UniProt Q14671 828-1176, C1007T;R1008Q;Q1011G)
Procedure, shortened: as §1

PUM1 PUF domain R4-EFG = PUM1 PUF domain R4-EFG (Homo sapiens, UniProt Q14671 828-1176, N971E;H972F;Q975G)
Procedure, shortened: as §1

PUM1 PUF domain R5-KNG = PUM1 PUF domain R5-KNG (Homo sapiens, UniProt Q14671 828-1176, C1007K;R1008N;Q1011G)
Procedure, shortened: as §1

PUM1 PUF domain R5-KQG = PUM1 PUF domain R5-KQG (Homo sapiens, UniProt Q14671 828-1176, C1007K;R1008Q;Q1011G)
Procedure, shortened: as §1

PUM1 PUF domain R7-KWH = PUM1 PUF domain R7-KWH (Homo sapiens, UniProt Q14671 828-1176, S1079K;N1080W;E1083H)
Procedure, shortened: as §1

GGCUAGAACUAGUGGAUCCCCCGGCGCCCGGCGGCUCGAGCCCGGGUAAGUGUAAUUAGUCUGCAUGCCGCCGGGCGCCAUGCCUGCAGGUCGACUCUAGAAAACAUG
binding signal (PUM1 PUF domain R3-RIK): 2.73 log2 enrichment (interaction score)
binding signal (PUM1 PUF domain R3-RQL): 3.54 log2 enrichment (interaction score)
binding signal (PUM1 PUF domain R3-LCR): 1.28 log2 enrichment (interaction score)

GGCUAGAACUAGUGGAUCCCCCGGCGCCCGGCGGCUCGAGCCCGGGUAAGUGUAAGUAGUCUGCAUGCCGCCGGGCGCCAUGCCUGCAGGUCGACUCUAGAAAACAUG
binding signal (PUM1 PUF domain R3-SRG): 2.65 log2 enrichment (interaction score)
binding signal (PUM1 PUF domain R3-LCR): 3.54 log2 enrichment (interaction score)

GGCUAGAACUAGUGGAUCCCCCGGCGCCCGGCGGCUCGAGCCCGGGUAAGUGUAAAUAGUCUGCAUGCCGCCGGGCGCCAUGCCUGCAGGUCGACUCUAGAAAACAUG
binding signal (PUM1 PUF domain R3-SRG): 4.45 log2 enrichment (interaction score)
binding signal (PUM1 PUF domain R6-VFT): 2.21 log2 enrichment (interaction score)
binding signal (PUM1 PUF domain R5-TQG): 0.76 log2 enrichment (interaction score)
binding signal (PUM1 PUF domain R4-EFG): 3.99 log2 enrichment (interaction score)

GGCUAGAACUAGUGGAUCCCCCGGCGCCCGGCGGCUCGAGCCCGGGUAAGUGAAAAUAGUCUGCAUGCCGCCGGGCGCCAUGCCUGCAGGUCGACUCUAGAAAACAUG
binding signal (PUM1 PUF domain R6-VFT): 6.61 log2 enrichment (interaction score)

GGCUAGAACUAGUGGAUCCCCCGGCGCCCGGCGGCUCGAGCCCGGGUAAGUGUCAAUAGUCUGCAUGCCGCCGGGCGCCAUGCCUGCAGGUCGACUCUAGAAAACAUG
binding signal (PUM1 PUF domain R5-KNG): 2.59 log2 enrichment (interaction score)
binding signal (PUM1 PUF domain R5-KQG): 3.41 log2 enrichment (interaction score)

GGCUAGAACUAGUGGAUCCCCCGGCGCCCGGCGGCUCGAGCCCGGGUAAGUGUUAAUAGUCUGCAUGCCGCCGGGCGCCAUGCCUGCAGGUCGACUCUAGAAAACAUG
binding signal (PUM1 PUF domain R5-KNG): 4.33 log2 enrichment (interaction score)

GGCUAGAACUAGUGGAUCCCCCGGCGCCCGGCGGCUCGAGCCCGGGUAAGUAUAAAUAGUCUGCAUGCCGCCGGGCGCCAUGCCUGCAGGUCGACUCUAGAAAACAUG
binding signal (PUM1 PUF domain R7-KWH): 2.68 log2 enrichment (interaction score)

GGCUAGAACUAGUGGAUCCCCCGGCGCCCGGCGGCUCGAGCCCGGGUAAGUCUAAAUAGUCUGCAUGCCGCCGGGCGCCAUGCCUGCAGGUCGACUCUAGAAAACAUG
binding signal (PUM1 PUF domain R7-KWH): 5.07 log2 enrichment (interaction score)

GGCUAGAACUAGUGGAUCCCCCGGCGCCCGGCGGCUCGAGCCCGGGUAAGUGUGAAUAGUCUGCAUGCCGCCGGGCGCCAUGCCUGCAGGUCGACUCUAGAAAACAUG
binding signal (PUM1 PUF domain R5-TQG): 2.63 log2 enrichment (interaction score)

GGCUAGAACUAGUGGAUCCCCCGGCGCCCGGCGGCUCGAGCCCGGGUAAGUGUAUAUAGUCUGCAUGCCGCCGGGCGCCAUGCCUGCAGGUCGACUCUAGAAAACAUG
binding signal (PUM1 PUF domain R4-EFG): 1.18 log2 enrichment (interaction score)
